According to PubChem BioAssay AID774 (SRMLSC, 2007):
In all, about 65,000 compounds went through this assay and about 15 (0.02%) were called active.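 The calls were made as follows: active = single-dose screening hits from any of four coupled enzyme assays that gave an IC50 when retested across doses; inconclusive = no clear call, values can overlap the other calls; inactive = the rest.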 Not all results are given here. Non-standard residues stand in square brackets, D forms with d. Residues, ends and D or L forms follow the SMILES beside them. ξ: configuration not given here. ξV = CC(C)C(N)C(=O)O

assay: NADH-endpoint coupling enzyme inhibition profiling – biochemical, MLSMR library, artefact control, profiling panel (AID 774); settings: coupled PK/LDH NADH assays, four targets; at 10 µM; hits give high values;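 also: the DPM-DC format reads NADH fluorescence rather than 340 nm absorbance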

inhibition, inactive:
c1ccc(-c2noc(-c3cccs3)n2)nc1 3%
CCCOC(=O)Nc1sc2c(c1C(=O)OCC)CCC2 5%
O.O.O.O=S(=O)([O-])OC[C@H]1O[C@@H](O[C@]2(COS(=O)(=O)[O-])O[C@H](OS(=O)(=O)[O-])[C@@H](OS(=O)(=O)[O-])[C@@H]2OS(=O)(=O)[O-])[C@H](OS(=O)(=O)[O-])[C@@H](OS(=O)(=O)[O-])[C@@H]1OS(=O)(=O)[O-].[Al] 1%
CC(=O)c1c(C)n([O-])c2ccccc2[n+]1=O 5%
Cc1ccc2[nH]c3c(c2c1)CN(C(=O)CN1CCN(c2ccccc2)CC1)CC3 3%
CCn1c(SCC(=O)NCc2ccco2)nnc1-c1ccc(N)cc1 3%
COc1ccc2c3c(c(=O)oc2c1OCC(=O)C(C)(C)C)CCCC3 4%
O=C(O)c1ccc(F)c(S(=O)(=O)Nc2ccccc2)c1 6%
CC1CN(Cc2nc3c(c(=O)n(C)c(=O)n3C)n2Cc2cccc(Cl)c2)CC(C)O1 (stereo unspecified) 5%
CC(=O)NC(C(=O)NCC(N)=O)C(C)C (stereo unspecified) (Ac-[ξV]-Gly-NH2) 4%
Cn1c(-c2ccc(C(=O)c3ccccc3)s2)nc2ccccc21 6%
O=C(Oc1ccc2c(c1)CCC2)N1CCOCC1 3%
O=P(c1ccc2c(c1)OCCO2)(N1CCOCC1)N1CCOCC1 0%
CCOc1ccc(OCC)c(NC(=O)C(NS(=O)(=O)c2ccc3c(c2)oc(=O)n3C)C(C)C)c1 (stereo unspecified) 7%
O=C(O)CN1C(=O)CC(Cc2ccccc2)C1=O (stereo unspecified) 1%
CCCc1cc(=O)oc2c(C)c(O)c(CN3CCCCC3)cc12 1%
CO/N=C(\C(=O)N[C@@H]1C(=O)N2C(C(=O)O)=C(COC(C)=O)CS[C@H]12)c1csc(N)n1 (stereo in doubt) 0%
Cc1noc(C)c1S(=O)(=O)N(CC(=O)NCc1ccc(Cl)cc1)c1ccc2c(c1)OCO2 9%
C=CCNC(=O)CCCC(=O)NCC=C 5%
CCCn1c(SCC(=O)Nc2cccc(C(=O)OCC)c2)nnc1-c1ccoc1C 7%
C=CCOc1nc2c(c(=O)n(C)c(=O)n2C)n1Cc1ccc(Cl)cc1Cl 8%
Fc1ccc2nc(Nc3nc4c(s3)CCCC4)sc2c1 3%
C=CCNC(=O)C1CC=CCC1C(=O)O (stereo unspecified) 4%
CCO/C([O-])=N/c1c[n+](N2CCOCC2)no1 1%
COC(=O)Cc1csc(Nc2c(C)n(C)n(-c3ccccc3)c2=O)n1 8%
COc1ccccc1C1/C(=C(/O)c2ccc(C)cc2)C(=O)C(=O)N1Cc1ccco1 (stereo unspecified) 10%
C=CCc1cccc2cc(C(=O)OCC)c(=O)oc12 6%
Cn1c(=O)c2c(nc(OCc3cccnc3)n2Cc2ccccc2)n(C)c1=O 3%
CCOc1ccc(OCC)c(NC(=O)CN(C)S(=O)(=O)c2cccc3nsnc23)c1 4%
O=C(OCC(O)C(O)COC(=O)c1ccccc1)c1ccccc1 (stereo unspecified) 5%
c1ccc2c(CNn3cnnc3)cccc2c1 3%
